Rab9 promoter act = activators of Rab9 promoter | Potency, µM (titrated, usually from 9.22 µM), actives largely listed as activators | Huh7 Rab9 promoter-luciferase reporter, luminescence, 24 h | 320,000 tested, 2.8% active; also: nearly all actives have a fitted effect of over 60% in size
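Promoter activation is measured as luciferase luminescence in Huh7 cells stably transfected with a Rab9 promoter–luciferase construct, following 24 h compound exposure at 37 °C and 10 min reagent incubation at ambient temperature.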
NPC1 promoter act = activators of NPC1 promoter; Huh7 NPC1 promoter luciferase reporter, 24 h; Potency, µM (titrated, usually from 9.22 µM), usual class: activators; 320,000 tested, 2.4% active; AID 485313; also: nearly all actives have a fitted effect of over 60% in size
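Stably transfected Huh7 (NPC1 promoter→luciferase), 1500 cells/well in Opti-MEM + 10% FBS, 2 h settle, then compound 24 h at 37 °C. Luminescence after 10 min with Amplite reagent.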
SMN2 splice up = increases expression of the SMN2 splice variant; HEK293 SMN2-luciferase splicing reporter, luminescence, 30-36 h; Potency, µM (series often up to 46.1 µM), actives largely listed as activators; 210,000 tested, 2.8% active; also: nearly all actives have a fitted effect of over 55% in size
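HEK293 cells carry an SMN2 […]–luciferase reporter in which exon 7 inclusion puts luciferase in frame. Cells were plated 10-12 h before compound addition, then incubated 30-36 h at 37C. ONE-Glo luminescence was read; sodium butyrate at 4.5 mM final served as control.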
ELG1 repair inh = inhibitors of ELG1-dependent DNA repair in HEK293T cells | 330,000 tested, 2.3% active | HEK293T ELG1-luciferase reporter, luminescence, 16 h; DNA damage induced by 5-fluorouridine | Potency, µM (series often up to 46.1 µM), most hits filed as inhibitors; also: nearly all actives have a fitted effect of over 55% in size
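Luminescence from the luciferase reporter, measured 30 min after ONE-Glo reagent at room temperature, was the read-out. Beforehand, 2,000 cells per well were exposed for 16 hr at 37 °C to 5-fluorouridine together with compound or vehicle.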
ELG1 genotox = induces genotoxicity in HEK293T cells with luciferase-tagged ELG1 | Potency, µM (top dose mostly 46 µM), usual class: activators | 330,000 tested, 1.3% active | HEK293T ELG1-luciferase reporter, luminescence, 16 h; also: nearly all actives have a fitted effect of over 60% in size
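Step 1: seed 2,000 HEK293T ELG1-luciferase cells per well. Step 2: add compound or DMSO, incubate 16 hr at 37 °C. Step 3: ONE-Glo, 30 min at room temperature, read luminescence.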
FLuc modulator = firefly luciferase modulation, counter-screen for miR-21 project; P08659; AID 588342; 360,000 tested, 6.9% active; Potency, µM (series often up to 57.5 µM), hits mostly inhibitors; purified FLuc, Km substrates, luminescence inhibition; also: nearly all actives have a fitted effect of over 55% in size
Target sequence (P08659 whole entry, looked up): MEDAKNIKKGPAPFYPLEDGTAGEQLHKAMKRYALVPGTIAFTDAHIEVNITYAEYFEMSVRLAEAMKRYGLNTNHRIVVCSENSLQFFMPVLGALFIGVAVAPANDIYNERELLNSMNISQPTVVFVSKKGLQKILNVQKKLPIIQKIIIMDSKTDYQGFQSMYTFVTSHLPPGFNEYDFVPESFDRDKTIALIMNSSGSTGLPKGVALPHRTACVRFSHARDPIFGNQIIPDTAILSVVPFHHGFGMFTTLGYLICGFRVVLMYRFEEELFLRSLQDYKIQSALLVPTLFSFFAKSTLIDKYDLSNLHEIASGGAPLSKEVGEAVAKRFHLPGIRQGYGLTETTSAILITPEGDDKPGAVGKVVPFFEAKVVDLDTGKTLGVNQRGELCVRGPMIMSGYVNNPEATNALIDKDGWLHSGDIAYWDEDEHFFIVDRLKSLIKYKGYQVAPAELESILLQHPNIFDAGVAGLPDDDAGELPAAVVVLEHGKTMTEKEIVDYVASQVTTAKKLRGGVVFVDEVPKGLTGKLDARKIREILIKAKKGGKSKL
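Biochemical qHTS of compounds, final roughly 60 µM downward over six points, against 10 nM purified firefly luciferase using Km concentrations of substrates (10 uM D-luciferin, 10 uM ATP) in Tris acetate pH 7.5 buffer; luminescence output.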
Numbers stand for hits; n = inactive; u = inconclusive; x = no result given; [ ] = remark or other dose. Most compounds without a hit are left out; they make up all but 9.4% or so of the library. Calls follow the shape of the dose curve; as a rule, active = well fitted curve in the direction sought with a large enough effect; inconclusive = small, poorly fitted or top-dose-only effect, or another doubt; inactive = no such curve, though single readings can be large; an effect the other way counts as inactive or inconclusive.

SMILES | Rab9 promoter act | NPC1 promoter act | SMN2 splice up | ELG1 repair inh | ELG1 genotox | FLuc modulator
CC(=O)N1CCc2c(sc3c2c(=O)n(-c2ccc(C)cc2)c(=O)n3Cc2ccccc2C)C1 | x | x | n | x | x | n
COc1cc(C(=O)Nc2ccc(Cl)c(C(F)(F)F)c2)cc(OC)c1OC | n | n | n[1.84 µM] | 5.2µM | n | 21µM
COc1ccccc1C(=O)NCCOc1ccc(C(C)(C)C)cc1 | n | n | x | n | n | n
CCC(CCC(C)C1CCC2C3CC=C4CC(OC(C)=O)CC[C@@]4(C)C3CC[C@@]12C)C(C)C (some centres not stated) | x | x | n | x | x | x
Cc1cccc(N2CCN(C(=O)CCn3c(=O)[nH]c4ccccc4c3=O)CC2)c1C | n | n | n | 9.2µM | n | n
CCOC(=O)N1CCN(C(=O)CNC(=O)c2nn(-c3ccc(OC)cc3OC)c(=O)c3ccccc23)CC1 | n | n | x | u | u | 3.79µM
O=C(O)c1cc(O)c2c(c1)[C@H]([C@H]1c3cc(C(=O)O)cc(O)c3C(=O)c3c(O[C@@H]4OC(CO)C(O)C(O)C4O)cccc31)c1cccc(O[C@@H]3OC(CO)C(O)C(O)C3O)c1C2=O (some centres not stated) | x | x | n | x | x | x
CC(C)=C(C#N)c1nc2ccccc2s1 | n | n | n | n | n | n
CN(C)c1ccc(/C=C/C(=O)c2ccccc2O)cc1 | u | 3.5µM | x | u | u | 0.6µM
COc1cc(OC)cc(C(=O)N[C@H](C(=O)Nc2nc(-c3cc(OC)ccc3OC)cs2)C(C)C)c1 | n | n | n | 21µM | n | n
COC(=O)c1ccccc1NC(=O)c1ccc(-c2ccccc2F)o1 | u | 3.2µM | 5µM | u | u | n
O=C(NCc1cccnc1)c1cn(-c2ccccc2)nc1-c1ccccc1 | n | n | n | n | n | 21µM
COCCn1c(C)cc(C2=NNC(=NC(C)(C)C)SC2)c1C | u | u | n | u | u | u
O=C(Nc1ccccc1)c1cc(-c2ccccc2Cl)no1 | n | u | u | u | u | 0.76µM
O=C(CSC1=NCCS1)Nc1ccc(F)cc1 | n | n | x | n | n | n
CC(C)c1ccc(-c2nnc3n(CCc4ccccc4)c(=O)c4ccccc4n23)cc1 | x | x | x | x | x | n
COc1cccc(C(=O)NC2C(=O)N3C(C(=O)O)=C(COC(C)=O)CSC23)c1 (configuration not stated) | n | n | x | n | n | 21µM
NC(=O)c1ccc(NC(=O)COC(=O)CNC(=O)c2sc3ccccc3c2Cl)cc1 | n | n | x | n | n | 6.7µM
CCOc1ccc2nc(N3CCCC(C(=O)Nc4ccc(OC)c(Cl)c4)C3)sc2c1 (configuration not stated) | x | x | 20µM | x | x | 3µM
Nc1sc(-c2ccccc2)cc1C(=O)N/N=C/c1ccc(Cl)cc1 | n | n | x | n | n | 6µM
COC(=O)c1ccc(C2=NOC(C)(c3sc(-c4ccccc4)nc3C)C2)cc1 (configuration not stated) | n | n | x | n | n | u
CCC=O | x | x | n | x | x | x
COc1ccc(-c2nc3cc(C)ccn3c2NCc2ccc3c(c2)OCO3)cc1 | u | n | x | n | n | 17µM
CC(=C/c1ccccc1)/C=N/NC(=O)c1cnccn1 | u | 3.98µM | u | u | 8.91µM | 4.78µM
CCOc1ccc(/C=N/NC(=O)Nc2ccccc2)cc1 | 2.24µM | u | 5.01µM | u | 7.3µM | 3.01µM
SMILES | Rab9 promoter act | NPC1 promoter act | SMN2 splice up | ELG1 repair inh | ELG1 genotox | FLuc modulator
COc1cccc(/C=C2/C(=O)NN(c3ccc(F)cc3)C2=O)c1 | n | n | x | n | n | 21µM
Cc1nc(C)c(-c2ccc(SCC(=O)Nc3ccc(C)c(Cl)c3)nn2)s1 | n | n | x | n | n | u
Fc1ccc(/C=N/Nc2ncnc3nc[nH]c23)cc1F | n | n | u | u | 20.6µM | u
CC1CCN(S(=O)(=O)c2ccc3[nH]ccc3c2)CC1 | x | x | x | x | x | n
COC(=O)c1ccc(C(=O)NC(=S)Nc2ccc3nc(SC)sc3c2)cc1 | n | n | u | n | u | n
Cc1ccc(NC(=O)c2cc(-c3ccc(C)c(C)c3O)n[nH]2)cc1C | n | n | x | n | n | n
CCOc1ccc(NC(=O)c2cccc3c2C(=O)N(CCOC)C3)cc1 | n | n | n | u | n | 6.75µM
NS(=O)(=O)c1cc(C(=O)N=Nc2c(O)[nH]c3ccccc23)ccc1Cl | n | n | x | n | n | 6.01µM
CC(=O)Nc1nc(C)c(-c2csc(Nc3cccc([N+](=O)[O-])c3)n2)s1 | n | n | n | 2.91µM | n | n
CCOc1ccc(CC(=O)Nc2ccc(-c3ccc4nnc(C)n4n3)cc2)cc1 | n | n | n | u | 21µM | n
Cc1cc(-c2nc3cccnc3s2)ccc1NS(=O)(=O)c1cccs1 | 1.6µM | u | x | u | u | 13µM
CCCCC/C=C\C/C=C\C/C=C\C/C=C\CCCC(=O)O[C@@H](CO)COCCCCCCCCCCCCCCCC | x | x | n | x | x | x
O=c1oc(Nc2ccc(F)cc2)nc2ccccc12 | 2.5µM | 2.2µM | n | u | u | 13µM
Cc1ccc(-c2csc(N=C(N)N)n2)cc1 | u | u | x | u | n | 15.1µM
Cc1ccc(Cn2nc(C)cc2C(=O)Nc2ccccc2Cl)cc1 | 2.51µM | u | x | u | 23.1µM | 12µM
COc1cc(NC(=O)c2ccccc2)cc(OC)c1 | u | 6.3µM | u | u | u | 19µM
O=C(CSc1nccc(=O)[nH]1)c1cc2ccccc2o1 | n | n | x | n | n | 15.1µM
Cc1ccc(CNC(=O)c2oc3ccc(S(=O)(=O)N4CCOCC4)cc3c2C)cc1 | n | n | 5.62µM | u | n | n
O=C(/C=C/c1ccccc1[N+](=O)[O-])N1CCCCC1 | n | n | n | n | n | n
CCCn1c(=O)c2sccc2n2c(CCCC(=O)N3CCN(c4ccccc4OC)CC3)nnc12 | x | x | x | x | x | n
CCc1ccc(N/C(N)=N/c2nc(CSc3ccccn3)cc(=O)[nH]2)cc1 | n | n | x | 23µM | n | n
COc1ccc(CC2=CC(=O)c3ccccc3C2=O)cc1 | n | n | x | u | n | 2.4µM
CCn1cnc2sc(-c3ccccc3)cc2c1=O | 2.8µM | 1.3µM | 10µM | u | 3.7µM | 6µM
CCOC(=O)c1cc(C(=O)Nc2ccc(C)c(F)c2)nn1C | 2.8µM | 4µM | n | u | u | 7.6µM
O=C(COC(=O)C1CCC1)NCc1ccc(Cl)cc1Cl | n | n | x | n | n | 17µM
O=C(Nc1nc2ccc(F)cc2s1)C1CCN(S(=O)(=O)c2cc([N+](=O)[O-])ccc2Cl)CC1 | n | n | n[1.84 µM] | u | n | 11µM

Bioassay records deposited in PubChem BioAssay by National Center for Advancing Translational Sciences (NCATS).
